Measurements published in PubChem BioAssay (NCATS).
Entries with a potency or affinity are not part of this list. Calls of active or inactive are those of the source. The rule behind the calls is not given here.

Conditions: Ebola virus entry assay, green fluorescence channel
Note: 0% is about no effect.

Row | SMILES | efficacy
1 | O=C1O[C@H](CO)[C@@H](O)[C@H](O)[C@H]1O | 24.7% (inactive)
2 | Cc1ccccc1N1CCN(CCc2nnc3n2CCCC3)CC1 | -13.1% (inactive)
3 | CCCCC(CC)CN1CN(CC(CC)CCCC)CC(C)(N)C1 (centres undefined) | -31.6% (inactive)
4 | CN1CCN(N)CC1 | 16.4% (inactive)
5 | O=C(O)CSCC(=O)NC1CCSC1=O (centres undefined) | -14.4% (inactive)
6 | CC(C)COC(=O)c1ccc(N)cc1 | 8.42% (inactive)
7 | CC(=O)Nc1c(I)c(NC(C)=O)c(I)c(C(=O)O)c1I | -8.35% (inactive)
8 | COc1ccc(C2CNC(=O)C2)cc1OC1CCCC1 (centres undefined) | -23.7% (inactive)
9 | CSCC[C@H](NC(=O)[C@H](Cc1c[nH]c2ccccc12)NC(=O)CCNC(=O)OC(C)(C)C)C(=O)N[C@@H](CC(=O)O)C(=O)N[C@@H](Cc1ccccc1)C(N)=O | 9.45% (inactive)
10 | Cc1cc(=O)c2c(O)c3c(O)cc(=O)c4c3c3c(cc(O)c1c23)C(C)(C)C=4O | -11.2% (inactive)
11 | NS(=O)(=O)c1ccc(C(=O)O)cc1 | 11% (inactive)
12 | NC(=O)NC1NC(=O)NC1=O (centres undefined) | -19.2% (inactive)
13 | CCn1ccc(NS(=O)(=O)c2ccc(N)cc2)nc1=O | -11.6% (inactive)
14 | COc1ccc(C(=O)c2ccccc2O)c(O)c1 | -11.1% (inactive)
15 | C=CCc1ccc(O)c(OC)c1 | 23.7% (inactive)
16 | O=C(O)CCCCC(=O)O | -12.4% (inactive)
17 | CC1(C)O[C@@H]2C[C@H]3[C@@H]4CCC5=CC(=O)C=C[C@]5(C)[C@@]4(F)[C@@H](O)C[C@]3(C)[C@]2(C(=O)CO)O1 | 24.4% (inactive)
18 | CC(C)(Oc1ccc(Cl)cc1)C(=O)OCCCOC(=O)C(C)(C)Oc1ccc(Cl)cc1 | -14% (inactive)
19 | CC(=O)SCC(CC(=O)c1ccc(C)cc1)C(=O)O (centres undefined) | 17.3% (inactive)
20 | CC(=O)Oc1cccc2c1C(=O)c1c(OC(C)=O)cc(C(=O)O)cc1C2=O | -17.1% (inactive)

Row | SMILES | efficacy
21 | CC(C)=CCC[C@@](C)(O)[C@H]1CC=C(C)CC1 | -15.6% (inactive)
22 | COc1cc2c(Nc3ccc(Br)cc3F)ncnc2cc1OCC1CCN(C)CC1 | 16.7% (inactive)
23 | COc1c2occc2c(OC)c2c(=O)cc(C)oc12 | 13.6% (inactive)
24 | CCS(=O)(=O)c1ccc(OC)c(C(=O)OC)c1 | 18.9% (inactive)
25 | CC12CCC(CC1)C(C)(C)O2 | 14.6% (inactive)
26 | CC(=O)Nc1ccc(/C=N/NC(N)=S)cc1 | 33.2% (inactive)
27 | CCOc1ccc2nc3cc(N)ccc3c(N)c2c1 | 18.4% (inactive)
28 | NC(=O)NS(=O)(=O)c1ccc(Cl)cc1 | -22.2% (inactive)
29 | CC(=O)C1CCOC1=O (centres undefined) | 6.81% (inactive)
30 | O=C(O)Cc1sc(-c2ccccc2)nc1-c1ccc(Cl)cc1 | -17.4% (inactive)
31 | C[C@]12CC[C@H]3[C@@H](CCC4=CC(=O)CC[C@@H]43)[C@@H]1CC[C@@H]2OC(=O)CCC1CCCCC1 | -18.4% (inactive)
32 | CCN(CC)CCOC(=O)c1ccc(N)cc1 | -27.3% (inactive)
33 | O=C(OCc1ccccc1)c1ccccc1 | -23.2% (inactive)
34 | NC(=O)NC1N=C([O][Al])NC1=O (centres undefined) | 12.9% (inactive)
35 | COc1ccc2[nH]cc(CCNC(C)=O)c2c1 | -12.3% (inactive)
36 | CC(=O)N[C@@H](CC(C)C)C(=O)O | -14.4% (inactive)
37 | Cn1c(=O)c2[nH]c(Br)nc2n(C)c1=O | -24.3% (inactive)
38 | NC(N)=NCCN1CCCCCCC1 | -19.4% (inactive)
39 | Cc1ccc(C(=O)C(C)CN2CCCCC2)cc1 (centres undefined) | -18.5% (inactive)
